CHX counter = counter-screen hit for Shiga toxin inhibitors, cycloheximide; cell reporter, cycloheximide protein synthesis inhibition counterscreen; hit rate 12% among 300,000; AID 2314; max response, %; in the data active = max response mostly above about 13%, no sharp cut-off; inactive = mostly below about 14%; also: read at 38.3 µM for the half of the compounds with a filed dose
NS1 function inh = blocks influenza NS1 protein function; hit rate 0.4% among 270,000; Potency, µM (top dose mostly 46.1 µM); calls by dose curve; also: actives are rising curves; nearly all actives have a fitted effect of over 50% in size
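Read-out: OD600 growth recovery of NS1-expressing budding yeast. Cells grown overnight at 30C in -URA glucose medium, washed, resuspended and diluted 1:100 in 2% galactose assay medium, pH 6.0. Same strain lacking NS1 served as positive control.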
Pf growth 96h = P. falciparum growth inhibition at 96 hour, primary screen for plastid delayed-death inhibitors. hit rate 6.9% among 320,000. Potency, µM (highest dose often 28.7 µM), usual class: inhibitors. P. falciparum luciferase reporter growth, 96 h. AID 504834
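Two-generation exposure (96 h) targets delayed-death phenotype. Reporter parasites carrying integrated firefly luciferase, in red cells at 2% hematocrit and 0.05% parasitemia final, kept at 37 C, 5% CO2; luminescence loss indicates inhibition.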
Pf growth 48h = inhibits P. falciparum growth in the first generation, 48 h; P. falciparum luciferase growth in erythrocytes, 48 h; Potency, µM (highest dose often 28.7 µM), usual class: inhibitors; hit rate 5.9% among 310,000
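A one-generation exposure of luciferase-tagged malaria parasites in RPMI 1640/Albumax erythrocyte culture, 37 C and 5% CO2. Inhibition is inferred from decreased luminescence after adding detection reagent.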
Shiga inhibitor = blocks Shiga toxin action in Vero cells. hit rate 9.2% among 290,000. inhibition, % at 38.7 µM. Vero cells, Shiga toxin protein synthesis inhibition reporter; in the data active = inhibition mostly above about 28%, no sharp cut-off; inactive = mostly below about 43%
A number is an active result; . = inactive; ? = inconclusive; / = not tested or not shown. This is a sample that favours compounds with a hit; in the whole collection about 21% have one here. Unless noted, calls follow the shape of the dose curve; as a rule, active = well fitted inhibition curve with a large enough effect; inconclusive = small, poorly fitted or top-dose-only effect, or another doubt; inactive = no such curve, though single readings can be large or run the other way.

SMILES	CHX counter	NS1 function inh	Pf growth 96h	Pf growth 48h	Shiga inhibitor
O=C(NCCCN1CCOCC1)c1cccc(S(=O)(=O)Nc2cc(Cl)ccc2Cl)c1	.	.	.	.	.
COc1ccc(C(=O)Nc2nc(N)n(-c3ccccc3)n2)cc1	.	.	.	.	.
CN1C(=O)Cc2cc(S(=O)(=O)Nc3ccc(Cl)cc3)ccc21	.	.	.	.	.
Cc1ccc(S(=O)(=O)CCC(=O)NCCN2C(=O)S/C(=C\c3ccccc3)C2=O)cc1	16	.	?	.	.
COc1ccc(N2C(=O)N[C@@H](Cc3ccccc3)C2=O)cc1OC	.	.	.	.	.
Cn1c(=O)c2c(nc(NNC(=O)C(F)(F)F)n2C)n(C)c1=O	.	/	.	.	.
Nc1nc(-c2cccs2)cs1	34	.	.	.	.
CCOc1ccc2nc(SCC(=O)c3ccc(Cl)s3)sc2c1	.	.	.	/	.
CCOCCCNC(=O)CN1C(=O)c2ccccc2Sc2ncccc21	.	.	.	.	.
O=C(CSC1=NNC(c2ccccn2)S1)Nc1ccc(C(F)(F)F)cc1 (stereo unspecified)	23.3	.	?	?	37.9
COc1ccccc1NC(=S)N1C2CCC1CC(NC(=O)NC13CC4CC(CC(C4)C1)C3)C2 (stereo unspecified)	.	.	4.7µM	?	.
CC(C)c1nc(C(=O)N2CCc3c([nH]c4ccccc34)C2c2ccccn2)cs1 (stereo unspecified)	.	.	.	?	.
Cc1cc(C)c(C)c(S(=O)(=O)N2CCC(C(=O)N3CCCC3)CC2)c1C	/	/	11.7µM	11.7µM	/
Cc1ccc2[nH]c3c(NCc4ccco4)ncnc3c2c1	19	.	?	?	87
Cc1ccc(Cn2cccc(NC(=O)NCc3ccccc3)c2=O)cc1	.	.	.	.	.
O=C1NC(=O)N(c2ccc3c(c2)OCO3)C(=O)/C1=C\c1ccsc1	.	.	.	.	.
CC(C)(C)C(=O)N1CCN(c2ccnc3cc(Cl)ccc23)CC1	.	.	.	?	.
CCC1=C2CC[C@H]3C(=O)N(C)C(=O)[C@H]3[C@H]2[C@@]2(Cc3ccccc3)C(=NCCOC)OC(=O)N2C1=O	.	.	.	.	.
O=c1c2c(nc3n1CCCCC3)-c1ccccc1CC21CCCCC1	.	.	8.28µM	.	.
Cc1ccc(Nc2ncccc2C(=O)O)cc1C	20.6	.	.	.	92.0
CCC1=C(OC(=O)N(CC)CC)N2C(=O)OC(=NCCOC)[C@]2(Cc2ccccc2)[C@H]2C1=CC[C@H]1C(=O)N(C)C(=O)[C@H]12	.	.	?	10µM	.
COc1ccc2c(c1)N(C)/C(=C/c1cccc[n+]1C)S2	.	.	?	0.37µM	.
O=C(COC(=O)c1ccc2c(c1Cl)C(=O)c1ccccc1C2=O)NC1CC1	31	.	?	.	39
CC(=O)NC(=S)Nc1ccc2oc(-c3cc(F)c(F)cc3Cl)nc2c1	24	.	.	.	.
Cc1cccc(N2CCN(C(=O)CCNS(=O)(=O)c3ccc4c(c3)oc(=O)n4C)CC2)c1C	.	.	1.31µM	?	.
O=C(c1cccs1)N1CCN(S(=O)(=O)c2ccc(F)cc2)CC1	.	.	0.47µM	.	.
CCCc1cc(NCC2CCCO2)n2c(nc3ccccc32)c1C#N (stereo unspecified)	.	.	/	5.22µM	.

High-throughput results (PubChem BioAssay)
